Assay [1] is described as follows: NCI Yeast Anticancer Drug Screen. Data for the rad50 strain (AID 155).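 Note: 0% = growth of vehicle-only cultures of the same strain.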 Conditions: S. cerevisiae rad50 strain growth inhibition; at 50.0 µM; stronger effect = higher value. In a few lines: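 A DNA repair-deficient yeast mutant serves as the test organism; compound-induced growth inhibition is calculated against vehicle-treated cells.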
Assay [2] can be described thus: NCI Yeast Anticancer Drug Screen. Data for the mec2-1 strain (AID 157). Conditions: S. cerevisiae mec2-1 strain, at 50.0 µM, stronger effect = higher value. In a few lines:
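Using mec2-1 yeast: add compound, measure growth, express inhibition versus vehicle-treated cultures.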

A short description of assay [3]: NCI Yeast Anticancer Drug Screen. Data for the sgs1 mgt1 strain (AID 161).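 Note: 0% = growth of cultures given vehicle only.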 Conditions: S. cerevisiae sgs1 mgt1 strain, at 50.0 µM, stronger effect = higher value. The method, boiled down: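 Growth of a repair-deficient yeast mutant was monitored after compound treatment and expressed as inhibition relative to vehicle-treated cultures.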
Assay [4] in a line: NCI Yeast Anticancer Drug Screen. Data for the cln2 rad14 strain (AID 165).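 Note: 0% = growth equal to vehicle treated cultures.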 Conditions: S. cerevisiae cln2 rad14 strain, at 50.0 µM, stronger effect = higher value. In a few lines: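 Yeast strain cln2 rad14, bearing defects in cell cycle control and DNA repair, serves as the test system; values reflect growth inhibition compared with vehicle.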
Assay [5] in a line: NCI Yeast Anticancer Drug Screen. Data for the bub3 strain (AID 167). Conditions: S. cerevisiae bub3 mutant strain, at 50.0 µM, stronger effect = higher value. The method, boiled down: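 Inhibition values come from growth of compound-treated mutant yeast normalised to vehicle-treated controls.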
Assay [6] is described as follows: NCI Yeast Anticancer Drug Screen. Data for the mlh1 rad18 strain (AID 175). As to conditions: S. cerevisiae mlh1 rad18 strain growth inhibition; at 50.0 µM; stronger effect = higher value. In a few lines:
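Steps: expose repair-defective yeast to compound; measure growth; express inhibition against vehicle-treated controls.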

Structures are written as SMILES. The panel holds about 79,000 compounds, 15% with a hit somewhere; the sample as a whole holds those more often. Unmarked numbers belong to inactive results. Calls of active or inactive are those of the source. Cut-off read from the data, not from the text of the source: active = growth inhibition above about 70%; inactive = the rest.

Regarding `CCCN(CCC)C(=S)S`, the growth inhibition in assay [1] is 43.1%; in assay [2], 7.95%; in assay [3], 54.1%; in assay [4], 32.7%; in assay [5], 23.2%; in assay [6], 14.4%.

In the case of `CC(C)N(CC(=O)NC(=O)c1ccccc1)Cc1ccccc1`, the growth inhibition was 3.5% in assay [1]; -8.4% in assay [2]; -1.95% in assay [3]; -30.1% in assay [4]; -1.5% in assay [5]; -11.7% in assay [6].

Consider `Nc1nc(SCC(=O)O)nc(N)c1N=Nc1ccc(S(=O)(=O)NC(=O)c2ccccc2)cc1`, for which the growth inhibition is 7.3% in assay [1]; 5.75% in assay [2]; -7.4% in assay [3]; -0.3% in assay [4]; 0.1% in assay [5]; 15.6% in assay [6].

With `CN(C)P1(=O)N(c2ccc(Cl)cc2)P(=O)(N(C)C)N1c1ccc(Cl)cc1` (stereo unspecified), the growth inhibition was -14.2% in assay [1]; -35.6% in assay [2]; -13.1% in assay [3]; 2% in assay [4]; -25% in assay [5]; -13.3% in assay [6].

Consider `Cc1nc2ccc(Cl)cc2c2c1CCS2`, for which the growth inhibition was -19.1% in assay [1]; -17.3% in assay [2]; -2.8% in assay [3]; -18.1% in assay [4]; -23.1% in assay [5]; -51.4% in assay [6].

Consider `CCCCCC(CCCCC)c1ccccn1`, for which the growth inhibition was -14.3% in assay [1]; -11.4% in assay [2]; 3.95% in assay [3]; 22.4% in assay [4]; 26.9% in assay [5]; 4.1% in assay [6].

Regarding `COc1ccc(Cc2ccc(CO)cc2)cc1`, the growth inhibition in assay [1] is 4.6%; in assay [2] it was -18.9%; in assay [3], -31.9%; in assay [4], -20%; in assay [5], -7.7%; in assay [6] it was -14.2%.

For `O=C(/C(=C\c1ccccc1)c1ccccc1)c1ccccc1`, the growth inhibition in assay [1] was 25.1%; in assay [2], 32.8%; in assay [3], 26.4%; in assay [4], -75.2%; in assay [5], 28.2%; in assay [6], 21.4%.

Turning to `CCOC(=O)C1(Br)C(c2ccccc2)NC(=O)N(C2OC(COC(=O)c3ccccc3)C(OC(=O)c3ccccc3)C2OC(=O)c2ccccc2)C1(C)Br` (stereo unspecified), the growth inhibition in assay [1] is -25.4%; in assay [2], -28.4%; in assay [3], -27.9%; in assay [4], 6.4%; in assay [5], 7%; in assay [6], -22.8%.

Take `Oc1ccc(CN=Cc2ccccc2)cc1`: the growth inhibition was 0.05% in assay [1]; 3.3% in assay [2]; -7.05% in assay [3]; -14.9% in assay [4]; -15.6% in assay [5]; -10.1% in assay [6].

Consider `CSCCCCCCSC`, for which the growth inhibition in assay [1] is -0.1%; in assay [2], 5.1%; in assay [3], -2.75%; in assay [4], -27.8%; in assay [5] it was -5.35%; in assay [6], 5.9%.

As for `CCCNC(=O)Nc1ccc(Nc2ccccc2)cc1`, the growth inhibition is 5.9% in assay [1]; 2.5% in assay [2]; -0.5% in assay [3]; 4.4% in assay [4]; 18.2% in assay [5]; 2% in assay [6].

For the compound `CNC(=O)OCc1c(COC(=O)NC)c2n(c1C)CSC2`, the growth inhibition in assay [1] was 4.95%; in assay [2], -14.4%; in assay [3], -11.3%; in assay [4], -7.9%; in assay [5], -5.45%; in assay [6], 2%.

As for `CC1CCCc2c1c1ccc3c(O)cccc3c1oc2=O` (stereo unspecified), the growth inhibition in assay [1] is -10%; in assay [2], -4.15%; in assay [3] it was -15.4%; in assay [4], 16.9%; in assay [5] it was -5.95%; in assay [6], -18.9%.

As to `c1ccc2c(c1)ccc1c3ccccc3ccc21`, the growth inhibition is 14.5% in assay [1]; 10.9% in assay [2]; 13.6% in assay [3]; 25.6% in assay [4]; 24.4% in assay [5]; 17.6% in assay [6].

On to `Cc1cccc(C(=O)N(C)C)c1`, for which the growth inhibition in assay [1] was -0.7%; in assay [2], 1.75%; in assay [3], -6.4%; in assay [4], -17.8%; in assay [5], 4%; in assay [6] it was 3.75%.

For the compound `Nc1nc(SCCCc2ccccc2)c2[nH]cnc2n1`, the growth inhibition was 7.95% in assay [1]; -2.9% in assay [2]; -3.4% in assay [3]; 25.1% in assay [4]; 31.6% in assay [5]; -6.55% in assay [6].

As for `CCCC(C)(C#N)c1ccc(OC)cc1` (stereo unspecified), the growth inhibition in assay [1] is 33.8%; in assay [2] it was 13.2%; in assay [3] it was 31.6%; in assay [4] it was 1.65%; in assay [5], 32.4%; in assay [6], -11.8%.

As for `CN/N=C(/Cc1occc(=O)c1O)C(=O)Nc1ccc(C)c(C)c1`, the growth inhibition in assay [1] was 15.4%; in assay [2], 7.05%; in assay [3], -16.7%; in assay [4] it was 3.15%; in assay [5] it was 7.35%; in assay [6] it was 18.1%.

For the compound `O=C1C=C(c2ccccc2)Sc2ccccc2N1`, the growth inhibition in assay [1] was 25.9%; in assay [2], 34.5%; in assay [3], 19.1%; in assay [4], -1.4%; in assay [5] it was 26.1%; in assay [6] it was 53.2%.

With `Cc1cccc(N=Cc2ccc(N(CCC#N)S(=O)(=O)c3ccccc3)cc2C)c1`, the growth inhibition was -34.5% in assay [1]; -16.6% in assay [2]; -54.9% in assay [3]; -8.35% in assay [4]; -10.9% in assay [5]; -9.2% in assay [6].

For the compound `CC(=O)Nc1ccc(Cc2[nH]c(=O)[nH]c(=O)c2Br)cc1`, the growth inhibition in assay [1] was 4.3%; in assay [2] it was -30.9%; in assay [3] it was -19.6%; in assay [4], -0.6%; in assay [5], 1.05%; in assay [6], -16.2%.

Regarding `Cc1cccc(C)c1NC(=O)Oc1ccc(Cl)cc1Cc1ccccc1`, the growth inhibition in assay [1] is 98.5% (active); in assay [2], 99.5% (active); in assay [3], 99.6% (active); in assay [4] it was 98.9% (active); in assay [5], 99.3% (active); in assay [6], 99.3% (active).

Turning to `CC(=O)Nc1ccc(C(F)(F)F)cc1`, the growth inhibition in assay [1] was -5.2%; in assay [2], -7.75%; in assay [3] it was -15.8%; in assay [4] it was -3.15%; in assay [5] it was -7.7%; in assay [6], 13.2%.

`NCCCCCCNCc1cccc2ccccc12`: the growth inhibition is -9.85% in assay [1]; -13.1% in assay [2]; -9.7% in assay [3]; 6.05% in assay [4]; -10.3% in assay [5]; -31.4% in assay [6].

Take `CCOc1ccccc1NC(=O)C1=C(C)NC(C)=C(C(=O)Nc2ccccc2OCC)C1c1ccc(NC(C)=O)cc1`: the growth inhibition is -30.1% in assay [1]; -10.8% in assay [2]; -15.4% in assay [3]; -5.9% in assay [4]; -22.2% in assay [5]; 11.7% in assay [6].

As to `Cc1ccc(C(C)C)nc1`, the growth inhibition in assay [1] was 17.1%; in assay [2], 18.5%; in assay [3], 19.1%; in assay [4], 25.2%; in assay [5] it was 22.5%; in assay [6], 26.7%.

Regarding `CCn1c(C)[n+](CC)c2ccc(C(C)=O)cc21`, the growth inhibition is -0.35% in assay [1]; -19.7% in assay [2]; -3.95% in assay [3]; 8.95% in assay [4]; 2.55% in assay [5]; -8.75% in assay [6].

Regarding `Cc1[nH]c(=O)n2c(C)nnc2c1C(=O)Nc1cc(Cl)cc(Cl)c1`, the growth inhibition is 15.2% in assay [1]; -0.45% in assay [2]; 39% in assay [3]; 18.4% in assay [4]; 7.5% in assay [5]; 31.2% in assay [6].

With `CCCNC(=O)Nc1ccc(OCC)cc1`, the growth inhibition in assay [1] was 0.1%; in assay [2] it was -11.3%; in assay [3], -14.8%; in assay [4], -36.8%; in assay [5], 2.2%; in assay [6] it was 5.5%.

With `CC(C)(C)N=C1CC(C)(C)c2ccccc2C(=Nc2ccccc2)S1`, the growth inhibition in assay [1] is 23.2%; in assay [2], 9.55%; in assay [3], 24.8%; in assay [4], 24.1%; in assay [5], 8.3%; in assay [6] it was 15.3%.

For `O=S1c2ccccc2S(=O)c2ccccc21` (stereo unspecified), the growth inhibition in assay [1] was -0.2%; in assay [2], -6.25%; in assay [3], 1.4%; in assay [4], -0.55%; in assay [5], 0.95%; in assay [6] it was 1.15%.

Regarding `CCOC(=O)C(CS(=O)(=O)N(CC)CC)NC(=O)c1ccccc1` (stereo unspecified), the growth inhibition in assay [1] was -1.4%; in assay [2], -10.6%; in assay [3] it was 2.9%; in assay [4], -10.8%; in assay [5] it was 5.15%; in assay [6] it was -18.6%.

With `CS(=O)(=O)OCCC(COS(C)(=O)=O)NC(=O)c1ccccc1` (stereo unspecified), the growth inhibition in assay [1] is -3.75%; in assay [2] it was -8.95%; in assay [3], -2.85%; in assay [4], -18.1%; in assay [5], -10.3%; in assay [6], -4.95%.

On to `c1csc(C(NC2=NCCO2)C2CC2)c1` (stereo unspecified), for which the growth inhibition in assay [1] was -32.9%; in assay [2], -11.2%; in assay [3] it was -22.9%; in assay [4], -25.1%; in assay [5] it was -27.5%; in assay [6] it was 41.8%.

For the compound `CC1=NNC(=O)C1CCS` (stereo unspecified), the growth inhibition was -3.55% in assay [1]; 4.35% in assay [2]; -1.45% in assay [3]; -3.1% in assay [4]; -8% in assay [5]; -7.4% in assay [6].

Turning to `CCOC(=O)C1CC1Cc1ccccc1` (stereo unspecified), the growth inhibition in assay [1] was -18.1%; in assay [2], -9.95%; in assay [3], -2.2%; in assay [4] it was -7.2%; in assay [5] it was 6.05%; in assay [6], -2.95%.

Consider `CCC(C)NC(=O)/C(=C\c1ccccc1O)NC(=O)c1ccccc1` (stereo unspecified), for which the growth inhibition in assay [1] is -30.1%; in assay [2], -35.6%; in assay [3] it was -2.25%; in assay [4], -5.65%; in assay [5], -4.3%; in assay [6] it was -4.45%.

For `O=[N+]([O-])c1ccc2oc3cccnc3c2c1`, the growth inhibition in assay [1] was 28.6%; in assay [2] it was -2.8%; in assay [3], -2.65%; in assay [4] it was -14.1%; in assay [5], 1.3%; in assay [6], 12.8%.

Consider `Nc1ccn(CC(=O)c2ccc(Cl)s2)c(=O)n1`, for which the growth inhibition is -1% in assay [1]; 10.8% in assay [2]; 6.9% in assay [3]; -5.1% in assay [4]; 2.15% in assay [5]; 6.3% in assay [6].

`CC(C)(C)c1onc2c1C(=O)c1ccccc1-2`: the growth inhibition in assay [1] is -3.7%; in assay [2] it was -2.55%; in assay [3], 1.35%; in assay [4], -5.9%; in assay [5] it was 25.9%; in assay [6], -2.75%.

For the origin of these results see PubChem BioAssay (NCI).
